# According to the supplement of paper PMC3334620:
# In all, about 33,000 sequences were measured (“E-score (-0.5 to 0.5)”: median about -0.017, highest 2% from about 0.3 on). This is one part of a sample in which the highest values are shown more often than they occur.
# Target: T1, Sut1 (UniProt P53032)
# T1 sequence: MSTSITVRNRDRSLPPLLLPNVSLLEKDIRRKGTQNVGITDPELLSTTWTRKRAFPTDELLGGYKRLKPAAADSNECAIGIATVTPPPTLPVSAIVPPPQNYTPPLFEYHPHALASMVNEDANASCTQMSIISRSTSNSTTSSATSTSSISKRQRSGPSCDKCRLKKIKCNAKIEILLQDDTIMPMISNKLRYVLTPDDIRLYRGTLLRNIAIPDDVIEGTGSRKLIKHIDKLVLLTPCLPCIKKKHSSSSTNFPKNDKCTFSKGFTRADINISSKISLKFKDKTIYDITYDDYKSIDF
# Assay: PBM E-score (8-mer binding enrichment) (E-score (-0.5 to 0.5)); higher = stronger / more preferred TF binding
# Conditions: protein concentration: 200 nM; construct: GST-full length
# Outline: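 Yeast transcription factors carrying a GST tag, as full-length proteins or DNA-binding domains, were produced by PURExpress in vitro transcription/translation. About 100-200 nM protein was applied to universal all-10-mer Agilent arrays, double-stranded by primer extension on fresh or once-stripped slides. Bound protein was detected with fluorescent anti-GST, and scans were normalised with masliner. The Universal PBM Analysis Suite gave each ungapped eight-base word, pooled with its reverse complement, an E-score, a modified Wilcoxon-Mann-Whitney statistic.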
row,Sequence,PBM E-score
1,AACGGATA,0.285
2,GCTTTGAA,-0.00621
3,GGAAGTCC,0.159
4,TACAACAA,0.286
5,TGATATAA,0.222
6,GTATCGGA,0.281
7,CACATCGA,-0.0466
8,CACCGGTG,0.0775
9,CAGGAGTC,0.0824
10,CTGGAAAC,-0.0136
11,AACGGACA,0.24
12,CGGCCGCC,-0.05
13,GTGGATTA,0.0983
14,AATAAGGG,-0.0871
15,ATTTTTAA,0.249
16,AAAAAGTA,0.125
17,ATACGAGG,-0.165
18,TATATAAA,0.248
19,AGGAGTAG,-0.0194
20,AACACCGC,-0.0108
21,ACCGATAA,0.18
22,TGGCGACA,-0.207
23,ATAATTAA,0.314
24,GCTAGTAC,-0.14
25,AGCAGAAA,0.175

row,Sequence,PBM E-score
1,ACCGGATA,0.0607
2,CAGGGAGC,-0.326
3,CCATCAGA,-0.213
4,ACGGACAG,-0.0929
5,TGTGTAAA,0.194
6,AAATTACT,0.234
7,ATGACGTA,0.0909
8,CACTCCGC,0.367
9,GACACTGA,0.0506
10,CGTCCGCC,-0.124
11,ACCGGCGA,-0.0414
12,AACTAGGA,0.0329
13,CATACGGG,-0.186
14,ACTCCGGG,0.491
15,GGAGTAAC,0.258
16,AGGACATC,0.0505
17,GCAACGGA,0.306
18,CAGAAGGG,-0.238
19,ATATACAA,0.256
20,ACCTGTGG,-0.141
21,CAACGGAA,0.25
22,AGAACCTC,-0.0985
23,ATAATTTG,0.249
24,CGGAAAGA,0.312
25,AGATATAC,0.0915

row,Sequence,PBM E-score
1,AAATCCGC,-0.0542
2,AGTCGGAC,0.337
3,TAATTTCA,0.346
4,GATATATC,0.183
5,GTATAAAA,0.317
6,AATTGAAC,0.0105
7,CGCCGGCG,0.375
8,CTTTAAAC,0.105
9,ATCCCTCC,-0.194
10,ATATAAAA,0.205
11,CCGGAAGA,0.312
12,CCGGGTAA,0.136
13,GAATATGA,0.0941
14,ACCCTTAC,-0.129
15,AACGGAGG,-0.0314
16,TCTTAGAA,0.283
17,TGAGTTAA,-0.00085
18,GATAACAA,0.205
19,CGGCCCAA,-0.116
20,AATTTCGG,0.242
21,TAAACGGA,0.321
22,CGGTCGGA,0.211
23,ACCGACAA,0.0505
24,ATTTTAGG,0.113
25,GAATTGGA,0.0498

row,Sequence,PBM E-score
1,AATCGGAT,0.183
2,CAGTTCTA,-0.125
3,ACGGACTA,0.431
4,ACCCGGAT,-0.107
5,AGCATATA,0.102
6,CCCCCGAA,-0.0826
7,CTCCGTCA,0.369
8,AAGTCCGC,0.486
9,GCTGAAGA,-0.00656
10,AATGTATA,0.298
11,GTCCCGGA,0.348
12,ATGTAATA,0.307
13,AATCGGCA,0.107
14,ACAAGCAG,0.0716
15,AGTTATAA,0.155
16,AACCGGAG,0.43
17,CGGAGAAC,0.33
18,AGCTGCAG,0.0539
19,CTAGCGCA,-0.174
20,AGGCAGGC,-0.208
21,AAATATGT,0.317
22,CAGTTGTA,0.00162
23,CCAACCCG,-0.172
24,CAATCGGA,0.286
25,AACTCGGT,0.0362

row,Sequence,PBM E-score
1,GCGAACGA,0.0664
2,AATAATAG,0.157
3,CAATATTA,0.296
4,AAAACAAT,0.215
5,GCTACTCC,0.3
6,CCACGGAA,0.178
7,ATACTCCA,-0.0121
8,CTCAGCTA,-0.13
9,CTAGCTAG,0.132
10,CTCCGTAC,0.331
11,CTATATAG,0.0328
12,GAAGCTCC,0.35
13,AAAATGAA,0.0412
14,CGTAGGCA,-0.169
15,AAATTTAA,0.318
16,GGAGACAA,0.0139
17,CACTCCGG,0.476
18,GCCGTTAA,0.092
19,CTGCGGAC,0.165
20,AGCCTCAG,-0.139
21,GCACCGGA,0.338
22,ACCGAACA,0.121
23,ATCCAGAC,-0.0133
24,ACGTATAG,0.0316
25,ACTGGATC,-0.0162

row,Sequence,PBM E-score
1,TCTGGTAA,-0.0251
2,GGAGCGAA,0.0455
3,GGCTAATA,0.17
4,AAAAGTCA,0.15
5,TGATCGCA,-0.221
6,AATTCCCT,-0.0468
7,CCAACTCG,-0.141
8,ATCTCGGA,0.368
9,CGCCAAAG,-0.237
10,CGAACTCA,-0.0187
11,ACTTCCGA,0.245
12,GTAGGAGA,-0.0911
13,ACTCGCTA,0.0713
14,ATGGCCGG,-0.0767
15,GTCATACA,0.226
16,GGTTATGA,-0.00868
17,ATGCGGAA,0.0745
18,CGACTCCC,-0.211
19,AACTTATG,0.0687
20,ATCCGGGC,0.127
21,GAAGCTCA,-0.033
22,CCCAGCTC,0.03
23,CGATTTAA,0.242
24,AATCGGCC,-0.109
25,CTGGTAAA,0.141

row,Sequence,PBM E-score
1,CTACAATA,0.181
2,CCTAAAGA,0.0405
3,CCGGAGCA,0.307
4,CGTTGCGC,-0.153
5,GCAACTCC,0.299
6,CTAGCCTC,-0.268
7,CAACGCAA,0.111
8,CTGTAATA,0.218
9,GACGCCGC,-0.221
10,CCTCGGAG,0.446
11,TTATAAAA,0.314
12,ACTCGGCG,0.0415
13,CAACCGGC,-0.0694
14,TCCGGAAA,0.411
15,ATTTATCC,0.33
16,AGGCTCCA,-0.178
17,AGCGGACT,0.406
18,AGGACTCA,-0.114
19,CGTAGCAG,-0.128
20,CGATGAGC,-0.0442
21,AGGAATTC,-0.203
22,AACTTTAG,0.189
23,CCTCCCGA,-0.289
24,AATCAAGA,0.0025
25,ATGGGGAA,-0.0455

row,Sequence,PBM E-score
1,GTTATATA,0.286
2,AATGATAA,0.299
3,CGGAGTAA,0.483
4,AAGGCTGG,-0.146
5,CGGACATA,0.433
6,ACCAACAG,-0.297
7,GGGAATTA,0.143
8,CGTCGGAG,0.422
9,GGGAATAC,-0.0577
10,AAAACTAG,0.0495
11,GGGCGAAA,0.0444
12,AGATTTAA,0.00422
13,GACACCCA,-0.118
14,ATACTGGG,-0.138
15,AGACGGAT,0.0639
16,TCATCGAA,0.0449
17,CACAGCAC,-0.205
18,CTCCGCAG,0.364
19,ATTGCTGA,-0.0342
20,TCCCGGAA,0.228
21,AATAGGCC,0.0314
22,AAGCACGC,-0.122
23,CTACACAG,-0.108
24,AACTTCTA,0.131
25,AAACGGAC,0.147

row,Sequence,PBM E-score
1,ATGTTGAA,0.131
2,GACCTTCC,0.0118
3,CTAACTCC,0.221
4,CTAGTTGC,-0.0129
5,CGCACATC,-0.156
6,GAGCCGGA,0.254
7,AAGAAATG,0.144
8,ATGTCCGC,0.282
9,TTAGCCAA,-0.0233
10,ATTAACAA,0.199
11,ATCGGAGG,0.0998
12,CGCCCTTC,-0.0609
13,AAGTTATA,0.186
14,CGGAGCAC,0.175
15,ATCCGTAA,0.183
16,TCCGAAAA,0.353
17,TACAGCGA,-0.145
18,AGAAGCCC,0.167
19,ATGATTTC,0.299
20,ACCTCAGC,-0.106
21,GCGAGAAA,0.0168
22,CATCCACC,-0.0255
23,ACAAGTCA,-0.118
24,AGGGGGTA,-0.323
25,CTCGCCTA,-0.0978
